The full data set covers some 8,800 targets. This sample favours those with a hit. About 0.5% of all pairs of compound and target were hits.
Tests used:
Experiment in all cases: log2 fold change, soluble protein after heating vs DMSO (PISA); higher = thermal stabilisation; K562 lysate, 10 uM; active = over 0.2 and 3.5 SD of the protein, either way, in both replicates (recomputed)
erlotinib = compound: C#Cc1cccc(Nc2ncnc3cc(OCCOC)c(OCCOC)cc23)c1 [erlotinib]
Summary of the method: (§1)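 Dounce homogenisation of K562 pellets in PBS pH 7.4 with 1 mM MgCl2 produced a crude extract, used at 1 mg/mL protein. Exposure to 10 μM compound lasted 30 min, and aliquots were then heated for 3 min across 48°C-58°C, pooled and brought to 0.5% NP-40 at 4°C. The supernatant after 21,000xg for 90 min was quantified by TMTpro 16plex LC-MS/MS with channel sums equalised. Duplicate values are given as log-two fold change in thermal stability relative to solvent controls.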

[1] = compound: C/C(=N\NC(=O)C1=CC(=CC=C1)S(=O)(=O)N2CCOCC2)/C3=C(C=CC(=C3)Cl)O
Summary of the method: as §1

[2] = compound: C1=CC(=CC=C1C2=NC3=C(N2)C=C(C=C3)C(=O)N)OC4=CC=C(C=C4)Cl
Summary of the method: as §1

[3] = compound: C1=CC2=C(C=CC(=C2)/C=C\3/C(=O)NC(=NCC4=CC=CS4)S3)N=C1
Summary of the method: as §1

[4] = compound: C1=CC=C2C(=C1)C3=NNC4=CC=CC(=C43)C2=O
Summary of the method: as §1

[5] = compound: C1CCN(C1)C(=O)NC2=CC=CC(=C2)NC3=NC=C(C(=N3)NCCC4=CN=CN4)Br
Summary of the method: as §1

[6] = compound: C1CN(CCC1(CC2=CC=C(C=C2)Cl)N)C3=NC=NC4=C3C=CN4
Summary of the method: as §1

[7] = compound: C1=CC2=NC=CN=C2C=C1/C=C/3\C(=O)NC(=O)S3
Summary of the method: as §1

Measured: log2 fold change

YBEY (UniProt P58557)
Chain of UniProt P58557 (P58557 whole entry, looked up): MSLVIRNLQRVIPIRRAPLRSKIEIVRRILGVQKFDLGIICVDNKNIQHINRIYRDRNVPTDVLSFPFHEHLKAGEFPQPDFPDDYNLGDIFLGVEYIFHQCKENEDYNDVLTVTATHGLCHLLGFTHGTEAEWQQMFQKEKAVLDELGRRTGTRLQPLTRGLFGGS
inactive: erlotinib 0.101 | [1] -0.164 | [2] 0.009 | [3] -0.039 | [4] -0.031 | [5] -0.011 | [6] 0.111

WIPI2 isoform 6 (UniProt Q9Y4P8)
Chain of UniProt Q9Y4P8 (Q9Y4P8 whole entry, looked up): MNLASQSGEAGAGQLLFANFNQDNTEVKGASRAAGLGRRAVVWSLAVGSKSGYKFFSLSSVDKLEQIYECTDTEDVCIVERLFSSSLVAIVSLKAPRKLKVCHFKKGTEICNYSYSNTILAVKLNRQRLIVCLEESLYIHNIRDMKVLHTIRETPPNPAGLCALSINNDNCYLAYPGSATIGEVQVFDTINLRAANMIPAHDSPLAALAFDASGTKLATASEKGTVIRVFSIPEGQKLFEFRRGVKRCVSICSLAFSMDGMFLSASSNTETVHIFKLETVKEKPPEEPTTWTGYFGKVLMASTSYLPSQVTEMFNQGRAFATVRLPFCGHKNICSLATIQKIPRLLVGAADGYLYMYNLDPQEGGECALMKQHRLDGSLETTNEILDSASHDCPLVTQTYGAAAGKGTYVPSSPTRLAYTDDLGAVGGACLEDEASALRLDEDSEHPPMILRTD
inactive: [7] 0.079
